High-throughput results from PubChem BioAssay.
The list is not random: actives were taken first. Their share in the collection is about 17%.
TGFb SMAD3 inh = qHTS for Inhibitors of TGF-b | AID 588855, 2011 | HepG2 CAGA-GFP TGF-b/SMAD3 reporter, GFP fluorescence, 18 h; TGF-beta stimulated, 500 pg/mL final | Potency, µM (titrated, usually from 46.1 µM), without a hit: at the highest dose activity, negative = inhibition, hits mostly inhibitors | 1.2% of 410,000 active; also: % is scaled to controls: 0 for no effect and ±100 for the full control effect; nearly all actives have a fitted effect of over 65% in size
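HEPG2 CAGA-GFP cells (1000/well, DMEM with 1% FBS) were pre-incubated 2 h at 37 degrees C, given compound by pin tool, then stimulated with TGF-beta at 500 pg/mL final for 18 h before per-cell GFP fluorescence imaging.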
DT40 TDP1 no CPT = qHTS for Inhibitors of human tyrosyl-DNA phosphodiesterase 1 (TDP1): qHTS in cells in absence of CPT. 15% of 420,000 active. Potency, µM (series often up to 46.2 µM), for the others: at the top dose activity change, negative = growth inhibition, usual class: inhibitors. DT40 Tdp1-/- hTDP1 cells, no CPT, ATP luminescence, 48 h; also: % is scaled to controls: 0 for no effect and ±100 for the full control effect; nearly all actives have a fitted effect of over 55% in size
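Camptothecin absent (DMSO only). Human TDP1-complemented DT40 knockout cells, 400 cells/well, 37 °C for minimum 48 hr; ATP measured via CellTiter-Glo, 30 min dark incubation, luminescence.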
HT1080 IDH1KD tx = qHTS for induction of synthetic lethality in tumor cells producing 2HG: qHTS for the HT-1080-IDH1KD cell line. HT-1080 IDH1 knockdown viability, ATP luminescence, 48 h. Potency, µM (series often up to 46.1 µM), for inactives: at the top dose activity, negative = toxicity, actives largely listed as cytotoxic. 2% of 360,000 active;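 also: 0% = DMSO wells and -100% = cell-free medium wells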
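HT-1080-IDH1KD cells (IDH1 knocked down), 750/well in RPMI with 5% FBS, treated with compound 48 h at 37 degrees C. Viability by CellTiter-Glo luminescence, normalised to DMSO and no-cell wells; concentration-response curves classed.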
HT1080NT lethal = qHTS for induction of synthetic lethality in tumor cells producing 2HG: qHTS for the HT-1080-NT fibrosarcoma cell line; Potency, µM (doses to about 46.1 µM), for inactives: at the top dose activity, negative = less viability, hits mostly cytotoxic; HT-1080-NT fibrosarcoma viability, CellTiter-Glo ATP luminescence, 48 h; 1.6% of 360,000 active;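 also: NT is the 2HG producing partner of a matched IDH1 knockdown line; 0% = DMSO-treated cells and -100% = media-only wells without cells; nearly all actives have a fitted effect of over 55% in size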
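A 48-hour cytotoxicity screen used HT-1080-NT cells plated 2 hours before compound delivery. ATP-based CellTiter-Glo luminescence measured viability, normalized to DMSO and no-cell controls.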
DT40 TDP1 CPT = qHTS for Inhibitors of human tyrosyl-DNA phosphodiesterase 1 (TDP1): qHTS in cells in presence of CPT | Potency, µM (highest dose often 46.2 µM), for inactives: at the highest dose activity change, negative = growth inhibition, most hits filed as inhibitors | 12% of 420,000 active | chicken DT40 Tdp1-/-;hTDP1 cells + 20 nM CPT, ATP luminescence, 48 h | AID 686979, 2013; also: % is scaled to controls: 0 for no effect and ±100 for the full control effect; nearly all actives have a fitted effect of over 55% in size
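Chicken DT40 Tdp1-/- cells complemented with human TDP1, 400 cells/well, exposed to compounds plus 20 nM camptothecin for at least 48 h at 37 C; viability read as ATP content by CellTiter-Glo luminescence.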
HepG2 viability = qHTS for Inhibitors of TGF-b: Cytotox Counterscreen; HepG2 CAGA-GFP viability, ATP luminescence, 18 h; AID 588856, 2011; Potency, µM (series often up to 46.1 µM), inactives show at the highest dose activity change, negative = cytotoxicity, usual class: cytotoxic; 0.76% of 410,000 active
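CellTiter-Glo luminescence gave cytotoxicity after 18 hours at 37 degrees C. The cells were HepG2 CAGA-GFP in 1% FBS DMEM, stimulated with 500 pg/mL TGF-beta after compound addition. %Activity was normalised to no-cell wells (complete cell-killing) and DMSO (no toxicity), and curves were fitted and classified.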
* = called active by the depositor; [ ] = dose if it differs, or a comment. Calls follow the shape of the dose curve; as a rule, active = well fitted curve in the direction sought with a large enough effect; inconclusive = small, poorly fitted or top-dose-only effect, or another doubt; inactive = no such curve, though single readings can be large; an effect the other way counts as inactive or inconclusive. Potency is read from the fitted curve at half-maximal effect.

[O-][n+]1onc2c1CCC1N(O)CCC21O (configuration not stated) was read as TGFb SMAD3 inh 18.0%, DT40 TDP1 no CPT 17.2%, HT1080 IDH1KD tx -0.3%, HT1080NT lethal 5.8%, DT40 TDP1 CPT -0.8% and HepG2 viability 9.6%.
`CNC(=O)Oc1ccc2c(c1)[C@@]1(C)CCN(C)[C@@H]1N2C` gave DT40 TDP1 no CPT -19.8% and DT40 TDP1 CPT -9.4%.
For N#Cc1ccccc1Cn1cc(C(=O)c2ccccc2F)c2ccccc21 the results were TGFb SMAD3 inh -5.3%, DT40 TDP1 no CPT inconclusive, HT1080 IDH1KD tx -1.0%, HT1080NT lethal 0.0%, DT40 TDP1 CPT inconclusive and HepG2 viability -8.0%.
Cc1nn(Cc2ccccc2)c(C)c1C(=O)OCC(=O)NC1CCS(=O)(=O)C1 (configuration not stated) was read as TGFb SMAD3 inh 7.4%, DT40 TDP1 no CPT -16.9%, HT1080 IDH1KD tx 21.2%, HT1080NT lethal 16.8%, DT40 TDP1 CPT 12.2% and HepG2 viability 14.8%.
Screening C=CCn1c(O)c(C(CC)=NCc2ccc3c(c2)OCO3)c(=O)[nH]c1=O returned TGFb SMAD3 inh -26.4%, DT40 TDP1 no CPT inconclusive, HT1080 IDH1KD tx -19.7%, HT1080NT lethal -23.5%, DT40 TDP1 CPT inconclusive and HepG2 viability -40.1%.
For CC1(C)CSC(=NCc2ccccc2)N1 the results were TGFb SMAD3 inh 8.91µM*, DT40 TDP1 no CPT -7.0%, HT1080 IDH1KD tx -3.3%, HT1080NT lethal 2.1%, DT40 TDP1 CPT 1.5% and HepG2 viability -32.1%.
COc1cccc(-c2nc3c(C#N)c[nH]n3c2NC2CCCCC2)c1OC was read as TGFb SMAD3 inh -22.1%, DT40 TDP1 no CPT 20.6µM*, DT40 TDP1 CPT inconclusive and HepG2 viability -6.0%.
For CC(C)CCn1c(=O)c(C(=O)NCc2ccco2)c(O)c2ccccc21 the results were TGFb SMAD3 inh 0.0%, DT40 TDP1 no CPT 9.2µM*, HT1080 IDH1KD tx 16.5%, HT1080NT lethal 21.9%, DT40 TDP1 CPT inconclusive and HepG2 viability -55.3%.
For CC12CC[C@H]3[C@@H](CCC4(O)C[C@H](O)CCC34/C=N/NC(=O)Cc3ccccc3)C1(O)CCC2C1=CC(=O)OC1 (some centres not stated) the results were TGFb SMAD3 inh -23.4%, DT40 TDP1 no CPT 7.9%, HT1080 IDH1KD tx inconclusive, HT1080NT lethal inconclusive, DT40 TDP1 CPT 14.2% and HepG2 viability -41.0%.
Screening CC(=O)Oc1c2c(c(CC=C(C)C)c3c1C(=O)C1=CC4CC5C(C)(C)OC(C/C=C(\C)C(=O)O)(C4=O)[C@]15O3)OC(C)(CCC=C(C)C)C=C2 (some centres not stated) returned DT40 TDP1 no CPT 0.92µM* and DT40 TDP1 CPT 0.82µM*.
Screening COC(=O)/C(C)=C\CC12OC(C)(C)C3CC(C=C4C(=O)c5c(OC)c6c(c(CC=C(C)C)c5OC431)OC(C)(CCC=C(C)C)C=C6)C2=O (configuration not stated) returned DT40 TDP1 no CPT 3.66µM* and DT40 TDP1 CPT 4.61µM*.
Screening COC(=O)C1(C(=O)OC)C[C@H](c2ccc(OC)cc2)N(Cc2ccccc2OC)[C@@H]1c1ccccc1 returned DT40 TDP1 no CPT inconclusive, HT1080 IDH1KD tx -6.8%, HT1080NT lethal -0.1% and DT40 TDP1 CPT inconclusive.
C/C(=N\N1CCCCCC1)c1c(O)n(-c2ccccc2C)c(=O)[nH]c1=O was read as TGFb SMAD3 inh -2.9%, DT40 TDP1 no CPT 0.13µM*, HT1080 IDH1KD tx 1.8%, HT1080NT lethal 1.5%, DT40 TDP1 CPT -66.5% and HepG2 viability -0.2%.
`CS(=O)(=O)c1ccc(C2=C(CNC(=O)c3ccncc3)[C@H]3CC[C@@H](C2)N3CCOc2ccccc2)cc1` gave TGFb SMAD3 inh 3.9%, DT40 TDP1 no CPT 0.6%, HT1080 IDH1KD tx 3.6%, HT1080NT lethal 1.9%, DT40 TDP1 CPT 7.1% and HepG2 viability -3.2%.
Screening COC(=O)C1=C(c2ccc3ccccc3c2)C[C@@H]2CC[C@H]1N2C(=O)NC1CC1 returned TGFb SMAD3 inh inconclusive, DT40 TDP1 no CPT 9.2µM*, HT1080 IDH1KD tx 2.9%, HT1080NT lethal 8.6%, DT40 TDP1 CPT 14.6µM* and HepG2 viability -3.0%.
`Cc1oc(-c2ccccc2)nc1CN1C(=O)CN=C(c2ccccc2)c2ccccc21` gave TGFb SMAD3 inh -10.3%, DT40 TDP1 no CPT inconclusive, HT1080 IDH1KD tx -1.1%, HT1080NT lethal -1.0%, DT40 TDP1 CPT 18.4µM* and HepG2 viability 3.4%.
CCCCn1c(O)c(C(C)=NCCc2c[nH]c3ccccc23)c(=O)[nH]c1=O was read as TGFb SMAD3 inh inconclusive, DT40 TDP1 no CPT 16.4µM*, HT1080 IDH1KD tx -6.1%, HT1080NT lethal -11.1%, DT40 TDP1 CPT inconclusive and HepG2 viability -40.8%.
For Clc1ccc(-c2nc3ccc(Cl)cn3c2CN2CCOCC2)cc1 the results were TGFb SMAD3 inh -23.8%, DT40 TDP1 no CPT 23.1µM*, HT1080 IDH1KD tx -6.1%, HT1080NT lethal -6.2%, DT40 TDP1 CPT inconclusive and HepG2 viability -10.8%.
Screening CCCSP(=O)(OCC)SCCC returned DT40 TDP1 no CPT -13.3%[92.5 µM] and DT40 TDP1 CPT 6.0%[92.5 µM].
Cc1cccc(C)c1NC(=O)Cn1c(=O)n(CC2CCC(C(=O)NCCc3ccccc3)CC2)c(=O)c2ccccc21 (configuration not stated) was read as TGFb SMAD3 inh 43.0%, DT40 TDP1 no CPT inconclusive, DT40 TDP1 CPT inconclusive and HepG2 viability -32.8%.
